In the supplement of paper PMC8387472:

Columns and labels:
Conditions in all cases: mESC; 2uM; 72 h treatment, harvest day 5
Kenpaullone = compound: O=C1Cc2c([nH]c3ccc(Br)cc23)-c2ccccc2N1 [Kenpaullone]; experiment: fraction of microhomology deletions among edited reads; higher = more MH deletions
Genistein = compound: O=c1c(-c2ccc(O)cc2)coc2cc(O)cc(O)c12 [Genistein]; experiment: as above
[1] = compound: O=c1cc(N2CCOCC2)oc2c(-c3ccc4c(c3)OCCO4)csc12; experiment: as above
Mercaptopurine (6-MP) = compound: S=c1[nH]cnc2nc[nH]c12 [Mercaptopurine (6-MP)]; experiment: as above
[2] = compound: S=c1nc[nH]c2nc[nH]c12 [6-Mercaptopurine (6-MP) Monohydrate]; experiment: as above
[3] = compound: CC(=O)O/N=C1\C(=O)N(Cc2cc(Cl)ccc2Cl)c2ccc(Cl)cc21; experiment: fraction of 1-bp insertions among edited reads; higher = more 1-bp insertion outcomes
[4] = compound: CC(C)(C#N)c1ccc(N2C(=O)OCc3cnc4ccc(-c5cnc6ccccc6c5)cc4c32)cc1; experiment: as above
[5] = compound: CCCCOc1c(C(=O)c2c(F)cc(C)cc2F)c[nH]c2nncc1-2; experiment: as above
[6] = compound: CCN1CCN(CC(=O)Nc2ccc(-c3cccc4c(=O)cc(N5CCOCC5)oc34)c3sc4ccccc4c23)CC1; experiment: as above
[7] = compound: CCc1c2c(nc3ccc(OC(=O)N4CCC(N5CCCCC5)CC4)cc13)-c1cc3c(c(=O)n1C2)COC(=O)[C@]3(O)CC [Irinotecan HCl Trihydrate]; experiment: as above

Target | fraction of microhomology deletions among edited reads (Kenpaullone) | fraction of microhomology deletions among edited reads (Genistein) | fraction of microhomology deletions among edited reads [1] | fraction of microhomology deletions among edited reads (Mercaptopurine (6-MP)) | fraction of microhomology deletions among edited reads [2] | fraction of 1-bp insertions among edited reads [3] | fraction of 1-bp insertions among edited reads [4] | fraction of 1-bp insertions among edited reads [5] | fraction of 1-bp insertions among edited reads [6] | fraction of 1-bp insertions among edited reads [7]
2.0 (DMSO control at this site: 1-bp insertion 0.364, MH deletion 0.356, edited 0.125) GGTGCCCCCGAGACCTACGCGAACCGAAATCGATGTCCGGTGCGCAAGCAGGGCTGGCGTC | 0.29 | 0.4 | 0.419 | 0.33 | 0.321 | 0.325 | 0.381 | 0.379 | 0.106 | 0.355
20.0 (DMSO control at this site: 1-bp insertion 0.349, MH deletion 0.138, edited 0.084) TACAGGTGTAGACTGGTTACGTGGCTGCGGAATTGACTGGTTACGTGGCTGCGGAATTTTG | 0.181 | 0.197 | 0.176 | 0.2 | 0.243 | 0.29 | 0.248 | 0.373 | 0.0738 | 0.285
39.0 (DMSO control at this site: 1-bp insertion 0.328, MH deletion 0.371, edited 0.204) CTGCACAGTCACTTAGGATAGGAGAAGATGATGTATAGGGTTTAGTGGGAGATGTTGCAAG | 0.264 | 0.404 | 0.406 | 0.356 | 0.371 | 0.334 | 0.385 | 0.418 | 0.163 | 0.423
17.0 (DMSO control at this site: 1-bp insertion 0.112, MH deletion 0.348, edited 0.058) CCATAGCGCGATAAATATGACGGCTCATCCTGTATGACGGCTCATCCTGTATCAACTGTCC | 0.377 | 0.409 | 0.342 | 0.422 | 0.393 | 0.12 | 0.143 | 0.145 | 0.0756 | 0.161
31.0 (DMSO control at this site: 1-bp insertion 0.315, MH deletion 0.329, edited 0.026) ACCTCCACAGGCTGGGTGGCCCGGAGGCTGGGCGGCCCGGAGGCTGGGCTGGGCGAGTATC | 0.518 | 0.477 | 0.404 | 0.459 | 0.408 | 0.215 | 0.14 | 0.2 | 0.106 | 0.105
3.0 (DMSO control at this site: 1-bp insertion 0.109, MH deletion 0.149, edited 0.09) TGCTAGCGCCCCCACAAAGCGGACCAGCCAGCACTATAGGGAATAAGGCCAACTTGCACCC | 0.194 | 0.196 | 0.162 | 0.168 | 0.254 | 0.126 | 0.122 | 0.16 | 0.0557 | 0.111
41.0 (DMSO control at this site: 1-bp insertion 0.022, MH deletion 0.754, edited 0.115) AAAGAGACAGCAGGTATGAATCCATCTTCCTGACCCTTGGGACCAGCCGGGGCAGTGAAGC | 0.672 | 0.753 | 0.762 | 0.701 | 0.674 | 0.0367 | 0.0302 | 0.0252 | 0.0166 | 0.0367
43.0 (DMSO control at this site: 1-bp insertion 0.134, MH deletion 0.714, edited 0.104) AGTTTAACTTACTCCGGCCAAAAAAGAACTGCACCTCTGGAGCGGGTTAGTGGTGGTGGTA | 0.658 | 0.671 | 0.688 | 0.614 | 0.592 | 0.0687 | 0.0941 | 0.0843 | 0.0439 | 0.113
42.0 (DMSO control at this site: 1-bp insertion 0.145, MH deletion 0.655, edited 0.132) GGGCTAAACCTATGAGCACAGTAGAACTAAGGGTGGGTGGTGTAGCTAAAGAACTTGACCA | 0.557 | 0.662 | 0.691 | 0.589 | 0.567 | 0.116 | 0.148 | 0.144 | 0.0719 | 0.125
1.0 (DMSO control at this site: 1-bp insertion 0.521, MH deletion 0.323, edited 0.141) GTGTCACAGTGCACGAGTGACGGGATAATGTGCTGACAGGTAATTGATAGGCTTCCAACTT | 0.197 | 0.286 | 0.276 | 0.227 | 0.218 | 0.514 | 0.557 | 0.595 | 0.243 | 0.586
7.0 (DMSO control at this site: 1-bp insertion 0.128, MH deletion 0.374, edited 0.098) TACTCAACCGAGACCTACGCGAACCGAAATCGTATGCCGGTGCGCAAGCAGGGCTGGCGTC | 0.436 | 0.476 | 0.43 | 0.401 | 0.367 | 0.105 | 0.131 | 0.164 | 0.113 | 0.105
46.0 TTAAGAGCAATGTTCACGCAACTTGAAATTATATCTGTGGTCTTCAAATTGTCTTTTGTCA |  | 0.375 |  |  | 0.33 |  | 0.09 | 0.208 |  | 
21.0 CGATTGAGAGTCAAACGGGCCAGAAAACTCCGGGAACGGGCCAGAAAACTCCGGGGCATGG | 0.17 | 0.202 | 0.158 | 0.16 | 0.165 | 0.0304 | 0.021 | 0.0327 | 0.0195 | 0.0253
32.0 (DMSO control at this site: 1-bp insertion 0.03, MH deletion 0.85, edited 0.898) AGAAGTCCAGGATCAGGGGGACTGGGGTCGGGAGGGTGGGGCAGGAAGGAAGCCAGAATCA | 0.904 | 0.88 | 0.92 | 0.903 | 0.897 | 0.00904 | 0.0156 | 0.0115 | 0.00897 | 0.00964
29.0 (DMSO control at this site: 1-bp insertion 0.084, MH deletion 0.745, edited 0.133) TTGATGAACTTCCTCTTCTTCTCATGTCTCCGGTCTCCGGTAGGCCACGTGCATGGCCACT | 0.631 | 0.718 | 0.735 | 0.669 | 0.633 | 0.0853 | 0.0763 | 0.0825 | 0.0366 | 0.0846
8.0 GCATGCGTGTTTTGGGACAATGTAGTATACATTTGGGAGGCTCTCAGCTTTTCCCAATAAA | 0.0098 |  |  |  | 0.00885 | 0.443 | 0.455 | 0.303 |  | 
15.0 GCGCCTCCAATGACCCAGTGGGATCCTACTCCATAATGGGATCCTGGGGATTCCTCGCTCC |  | 0.299 |  |  | 0.339 | 0.254 | 0.168 |  |  | 
4.0 (DMSO control at this site: 1-bp insertion 0.146, MH deletion 0.523, edited 0.125) ACGCCTTAGTGCACGAGTGACGGGATAATGTGGTCTCAGGTAATTGATAGGCTTCCAACTT | 0.475 | 0.553 | 0.586 | 0.478 | 0.463 | 0.121 | 0.127 | 0.152 | 0.0339 | 0.116
40.0 (DMSO control at this site: 1-bp insertion 0.072, MH deletion 0.192, edited 0.189) GCGAATCAACTGTTCAACAACAGCAGCAGCCACCTGGAGGACTACAGTGGCCTGTCCGTGT | 0.124 | 0.192 | 0.211 | 0.145 | 0.137 | 0.0727 | 0.0752 | 0.072 | 0.0486 | 0.0746
